Results on 19 molecules are retold here after PubChem BioAssay (NCATS).

Test [1] in a line: Validation of Assay for Modulators of Lamin A Splicing (AID 1459; active means well fitted curve in the direction sought with a large enough effect in the signal ratio; the % refers to the signal ratio;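 further: cells exposed to compound for two days before reading; ratio rise marks activators and ratio drop marks inhibitors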). Put shortly: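 S3 HeLa cells stably expressing a lamin A-EGFP splicing minigene and DsRed2 were seeded at 600 cells/well in Opti-MEM with 2% FBS, pin-dosed, and incubated 48 hrs at 37 °C, 5% CO2. Laser-scanning cytometry (488 nm) gave GFP/RFP total intensity ratio.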
The target of test [2] is DNA repair nuclease/redox regulator APEX1 (Homo sapiens) (UniProt P27695). The experiment in a line: qHTS Validation Assay for Inhibitors of the Human Apurinic/apyrimidinic Endonuclease 1 (APE1) (AID 1705; further: potency means the concentration at half of the fitted maximal effect). Put shortly:
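Human APE1 was preincubated with compound for 15 min at room temperature, then 50 nM (final) THF-abasic double-stranded DNA substrate bearing 5'-TAMRA and 3'-BHQ-2 was added. Incision-driven fluorescence rise (ex 525/em 598 nm) was read kinetically.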
(qHTS replaces the single test concentration by a dilution series.)

Test [3] in a line: Counterscreen for APE1 Inhibitors: Fluorescent Dye Displacement Validation Assay (AID 1707). The method in brief:
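Counterscreen flags promiscuous DNA binders: compounds displacing ThO from duplex DNA (abasic THF site, 50 nM) reduce 540 nm emission (480 nm excitation). ThO 250 nM final; Tris-HCl pH 7.5 with NaCl, MgCl2 and Tween-20.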
In general terms: A counterscreen serves to expose hits that act by an unwanted route or on another target.

The target of test [4] is Endonuclease 4 (Escherichia coli (strain K12)) (UniProt P0A6C1). The test can be described thus: Counterscreen for APE1 Inhibitors: qHTS Validation Assay for Inhibitors of Endonuclease IV (AID 1708). The method in brief: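 Measured as reaction progress, the fluorescence gain between first and third kinetic reads after adding 50 nM TAMRA/BHQ-2 THF duplex to 2 nM enzyme preincubated 15 min with compound; 2 mM MgCl2, pH 7.5.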

The nature of test [5]: qHTS for differential inhibitors of proliferation of Plasmodium falciparum line 7G8 (AID 1815).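 Further: parasite growth measured after three days of incubation.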 Further: potency means the concentration at half of the fitted maximal effect.
Test [6] in a line: qHTS for differential inhibitors of proliferation of Plasmodium falciparum line GB4 (AID 1816).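 Further: parasite growth measured after 72 h incubation.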 Further: potency means the concentration at half of the fitted maximal effect. The note with it: Potency: Plasmodium falciparum GB4 proliferation inhibition.
Test [7] is described as follows: qHTS for differential inhibitors of proliferation of Plasmodium falciparum line 3D7 (AID 1876). Further: potency means the concentration at half of the fitted maximal effect.
Test [8] can be described thus: qHTS for differential inhibitors of proliferation of Plasmodium falciparum line D10 (AID 1877).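 Further: parasites grown with compound for 72 h before DNA staining.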 Further: potency means the concentration at half of the fitted maximal effect.
The target of test [9] is Alpha-galactosidase A (Homo sapiens) (UniProt P06280). The test can be described thus: Counterscreen for Glucocerebrosidase Inhibitors: qHTS Assay for Human alpha-Galactosidase at pH 4.5 (AID 992). The method in brief: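 Fluorogenic 1536-well qHTS at pH 4.5 (citrate, Tween-20): 2 nM enzyme, 80 uM 4-MU-alpha-galactoside, 20 min room temperature, NaOH/glycine stop. Titration 0.7 nM to 77 uM, data normalized to no-enzyme and full-activity controls, Hill-fitted AC50.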
Sequence of Alpha-galactosidase A (Homo sapiens) (P06280 whole entry, looked up): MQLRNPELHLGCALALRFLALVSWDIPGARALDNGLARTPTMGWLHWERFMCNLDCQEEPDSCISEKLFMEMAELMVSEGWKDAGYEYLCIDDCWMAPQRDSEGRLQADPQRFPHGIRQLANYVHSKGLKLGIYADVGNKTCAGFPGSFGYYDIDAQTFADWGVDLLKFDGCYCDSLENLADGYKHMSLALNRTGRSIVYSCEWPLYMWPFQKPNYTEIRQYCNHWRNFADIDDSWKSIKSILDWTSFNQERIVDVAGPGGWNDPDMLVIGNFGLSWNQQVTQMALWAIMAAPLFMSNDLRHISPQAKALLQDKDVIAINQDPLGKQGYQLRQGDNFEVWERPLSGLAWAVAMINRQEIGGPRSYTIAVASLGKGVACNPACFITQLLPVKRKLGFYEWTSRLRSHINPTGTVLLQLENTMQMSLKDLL

In test [10] the target is alpha-glucosidase (Oryza sativa, rice) (UniProt Q653V4). The experiment in a line: Counterscreen for Glucocerebrosidase Inhibitors: qHTS Assay for Rice alpha-Glucosidase at pH 5.0 (AID 997). The method in brief:
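Endpoint fluorogenic assay at pH 5.0: compounds (0.7 nM to 77 uM) titrated against 4 nM rice enzyme and 400 uM 4-MU-alpha-glucoside for 20 min at room temperature; NaOH/glycine stop, read ex 365/em 440 nm, Hill-fitted AC50.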

Records with an inconclusive call do not appear. The source made the active and inactive calls. Unless noted, the call rests on the fitted dose curve; in most records, active means well fitted curve in the direction sought with a large enough effect; inconclusive means small, poorly fitted or top-dose-only effect, or another doubt; inactive means no such curve, though single readings can be large; an effect the other way counts as inactive or inconclusive.

Sequence of DNA repair nuclease/redox regulator APEX1 (Homo sapiens) (P27695 whole entry, looked up): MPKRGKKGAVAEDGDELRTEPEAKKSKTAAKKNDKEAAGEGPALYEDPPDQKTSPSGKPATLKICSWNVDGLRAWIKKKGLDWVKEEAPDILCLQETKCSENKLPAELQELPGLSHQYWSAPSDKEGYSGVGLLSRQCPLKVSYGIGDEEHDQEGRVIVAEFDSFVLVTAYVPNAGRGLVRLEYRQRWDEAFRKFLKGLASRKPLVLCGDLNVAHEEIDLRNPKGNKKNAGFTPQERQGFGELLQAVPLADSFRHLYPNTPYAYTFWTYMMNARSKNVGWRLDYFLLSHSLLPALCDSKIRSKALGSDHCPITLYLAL

In the case of `O=C(O)/C=C/c1cnc[nH]1`, the molecule was classed as inactive in test [1]. Besides, the Potency entry in [2], in test [3], in test [4], in [5], in test [6] and in test [7] was “inactive” each time. Besides, in [8], the Potency entry is “inactive”.

In the case of `CC(C)C[C@H](NC(=O)C1OC1C(=O)O)C(=O)NCCCCN=C(N)N` (stereo partly specified), the call in test [1] was inactive. The Potency result in [2], in test [3] and in test [4] was “inactive” throughout. Further, the Potency was 4.47 µM (active) in test [5], 3.16 µM (active) in test [6], 2.51 µM (active) in test [7] and 3.55 µM (active) in test [8].

Consider `CCN(c1nc(N)c(C(=O)N=C(N)N)nc1Cl)C(C)C`, for which the molecule was classed as inactive in [9], in [10] and in test [1]. In addition, the Potency entry in [2], in test [3] and in test [4] was “inactive” each time. In addition, the Potency in test [5] was 11.2 µM (active); in [6], 7.94 µM (active); in [7], 10 µM (active); in test [8] it was 11.2 µM (active).

`CCN(CC)CCOC(=O)c1cc(Cl)c(N)cc1OC`: the molecule was called inactive in test [9], in test [10] and in test [1]. In addition, the Potency entry in test [2], in test [3], in test [4], in test [5], in test [6] and in test [7] was “inactive” each time. In addition, the Potency result in test [8] is “inactive”.

Regarding `NCCCCN`, the molecule was classed as inactive in test [9], in [10] and in test [1]. Moreover, the Potency entry in test [2], in test [3], in test [4], in test [5], in test [6] and in test [7] was “inactive” throughout. Moreover, in test [8], the Potency entry was “inactive”.

On to `CC(C)C[C@H](NC(=O)[C@H](O)[C@H](N)Cc1ccccc1)C(=O)O`, for which, in test [1], the molecule was called inactive. Further, the Potency entry in [2], in test [3], in test [4], in test [5], in test [6] and in [7] was “inactive” throughout. The Potency result in [8] is “inactive”.

Turning to `N[C@H](C(=O)O)[C@H]1C[C@@H]1C(=O)O`, in test [1], the call was inactive. Also, the Potency in [2] is 39.8 µM (active). Further, the Potency result in test [3], in test [4], in [5], in test [6], in test [7] and in [8] was “inactive” each time.

Turning to `OC[C@H]1NC[C@@H](O)[C@@H]1O`, the call in test [1] was inactive. Besides, the Potency result in [2], in test [3], in [4], in test [5], in test [6] and in [7] was “inactive” throughout. For the same molecule, the Potency result in test [8] was “inactive”.

Consider `CCCCCCCCCC(=O)NC(CN1CCOCC1)[C@H](O)c1ccccc1` (stereo partly specified), for which the outcome in [1] was inactive. The Potency result in [2], in test [3] and in test [4] was “inactive” in each case. Besides, the Potency in test [5] is 1.26 µM (active); in [6], 2 µM (active); in [7], 6.31 µM (active); in test [8], 12.6 µM (active).

Regarding `N[C@@H](Cc1ccc(F)cc1)C(=O)O`, the call in test [1] was inactive. The Potency result in [2], in test [3] and in test [4] was “inactive” throughout. Moreover, the Potency in test [5] was 12.6 µM (active); in test [6], 14.1 µM (active); in [7], 11.2 µM (active); in [8], 17.8 µM (active).

Turning to `O=C(O)c1ccccc1Nc1ccccc1`, the result in [9], in test [10] and in [1] was inactive. Moreover, the Potency entry in [2], in test [3], in test [4], in test [5], in [6] and in test [7] was “inactive” in each case. In test [8], the Potency entry was “inactive”.

On to `NCC(O)c1ccc(O)c(O)c1` (stereo unspecified), for which the call in test [1] was inactive. Further, the Potency result in [2], in test [3] and in test [4] was “inactive” each time.

Take `N#C/C(=C\c1ccc(O)c(O)c1)C(=O)NCCc1ccccc1`: the result in test [9], in test [10] and in test [1] was inactive. Also, the Potency entry in test [2], in [3] and in test [4] was “inactive” each time. Moreover, the Potency was 8.91 µM (active) in test [5], 10 µM (active) in test [6] and 11.2 µM (active) in [7].

In the case of `C=CCN1CCc2c(cc(O)c(O)c2Br)[C@@H](c2ccccc2)C1`, in test [1], the result was inactive. Besides, the Potency result in test [2], in [3] and in [4] was “inactive” in each case. Besides, the Potency in test [5] is 5.01 µM (active); in test [6], 5.01 µM (active); in test [7], 7.08 µM (active); in test [8], 11.2 µM (active).

Take `CCCCS(=N)(=O)CC[C@H](N)C(=O)O` (stereo partly specified): in test [1], the molecule was called inactive. Moreover, the Potency result in test [2], in test [3], in test [4] and in [8] was “inactive” each time. Moreover, the figures for the Potency in [5] and in test [6] were 12.6 µM (active) and 11.2 µM (active), respectively.

As to `C[C@H](NC(=O)/C(C#N)=C/c1ccc(O)c(O)c1)c1ccccc1`, the molecule was called inactive in [9], in test [10] and in [1]. Also, the Potency result in test [2], in [3] and in test [4] was “inactive” each time. Besides, the Potency is 7.08 µM (active) in test [5], 11.2 µM (active) in test [6], 14.1 µM (active) in test [7] and 12.6 µM (active) in test [8].

Regarding `O=C(O)/C=C/c1ccc(O)c(O)c1`, the result in test [9], in [10] and in [1] was inactive. For the same molecule, the Potency result in test [2], in [3], in test [4], in test [5], in test [6] and in test [7] was “inactive” each time. In test [8], the Potency result is “inactive”.

`Cc1nc2c(OCc3ccccc3)cccn2c1CC#N`: the outcome in [9], in [10] and in test [1] was inactive. Moreover, the Potency entry in test [2], in test [3], in test [4], in [5], in [6] and in [7] was “inactive” in each case.

With `CCOC(=O)C12CC1/C(=N/O)c1ccccc1O2` (stereo unspecified), the molecule was called inactive in test [1]. Also, the Potency entry in test [2], in [3], in [4], in test [5], in [6] and in test [7] was “inactive” each time. Also, the Potency entry in test [8] is “inactive”.
